The text below walks through data of PubChem BioAssay.

Assay [1] can be described thus: compounds binding Alexa647 anti-His antibody – biochemical, small-molecule microarray, 635 nm fluorescence, artefact control for SMM control protein annotation, primary screen (AID 1128).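 Also: score merges feature fluorescence with signal-to-noise for each printed compound spot.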 As to conditions: higher = more signal.
Assay [2] deals with Human papillomavirus type 1a E7 protein (residues 1-88). The assay is described as follows: HPV1a E7 small-molecule binders, primary screen, biochemical, small-molecule microarray, residues 1-88, 635 nm (AID 1129). As to conditions: small-molecule microarray binding, fluorescence 635 nm; higher = more signal.
The target of assay [3] is Focal adhesion kinase 1 (Homo sapiens) (UniProt Q05397). The assay is described as follows: PTK2 protein binding on printed compound slides – biochemical, small-molecule microarray, 635/667 nm fluorescence, BSA, DTT, primary screen (AID 1130).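 Also: composite of spot emission at 667 nm and signal to noise over triplicate slides.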 Conditions: 635 nm fluorescence, higher = more signal.
Assay [4] relates to Fibrinogen (Alexa647-labelled). As to the kind of experiment: Alexa647-fibrinogen binding to printed small molecules – biochemical, small-molecule microarray, 635/667 nm fluorescence, artefact control for SMM control-protein annotation, profiling panel (AID 1131).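 Also: z-score merges 667 nm fluorescence with per-spot signal-to-noise over triplicate slides.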 Conditions: fibrinogen-A647 binding fluorescence, higher = more signal.
The target of assay [5] is Follistatin (Homo sapiens) (UniProt P19883). As to the kind of experiment: FST protein binding to printed compounds – biochemical, small-molecule microarray, 635/667 nm fluorescence, primary screen (AID 1132). As to conditions: 635 nm fluorescence, higher = more signal.
The target of assay [6] is Fibroblast growth factor 2 (Homo sapiens) (UniProt P09038). As to the kind of experiment: basic fibroblast growth factor binding to printed compounds – biochemical, small-molecule microarray, 635/667 nm fluorescence, primary screen (AID 1133). As to conditions: FGF2, fluorescence 635/667, higher = more signal.
The nature of assay [7]: JC-1 mitochondrial potential readout, lung cancer cells – cell-based, A549, JC-1 fluorescence, basal, 24 h, 100 nL, profiling panel (AID 1138).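 Also: A549 lung adenocarcinoma cells under basal conditions with no added stimulus; test concentration not given here.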 As to conditions: higher = more signal.
The next assay deals with Lefty1. The assay is described as follows: Lefty1 protein binding to printed compounds – biochemical, small-molecule microarray, 635/667 nm fluorescence, primary screen (AID 1139). Conditions: fluorescence 635/667, higher = more signal.
For assay [8], the system named is wheat germ agglutinin (Triticum aestivum), Alexa647-labelled. The assay is described as follows: Alexa647-WGA lectin binding to printed small molecules – biochemical, small-molecule microarray, 635/667 nm fluorescence, artefact control for SMM control-protein annotation, profiling panel (AID 1140).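 Also: score merges 667 nm feature emission with signal to noise over triplicate slides.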 Conditions: WGA-A647 binding, 635 nm fluorescence, higher = more signal.

The target of assay [9] is Luciferin 4-monooxygenase (Photinus pyralis) (UniProt P08659). The assay is described as follows: inhibition of purified Photinus pyralis luciferase – biochemical, luminescence, purified enzyme, 2006 set, primary screen (AID 1141).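 Also: cell-free assay with purified firefly luciferase at 100 ng per well in PBS; test concentration not given here.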 Conditions: purified firefly luciferase, SteadyGlo luminescence, 30 min; higher = more signal, called active from +8 up or from −8 down.
Assay [10] has as its system Wnt5a (protein binding on small-molecule microarray). The assay is described as follows: small molecules binding Wnt5a protein – biophysical, small-molecule microarray, 635/667 nm fluorescence, primary screen (AID 1142).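 Also: fluorescence read at 667 nm with signal to noise per printed feature.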 Conditions: 635 nm fluorescence, higher = more signal.
Assay [11] is described as follows: ATP-based viability of Huh7 replicon cells – cell-based, CellTiter-Glo luminescence, basal, 48 h, cytotoxicity control for HCV replication inhibitor project, primary screen (AID 1143).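 Also: Huh7 hepatoma cells carrying a hepatitis C replication reporter with no stimulus; test concentration not given here.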 As to conditions: higher = more signal, called active from +8 up or from −8 down.
Assay [12] can be described thus: Pseudomonas biofilm growth suppression – PAO1 strain, BacTiter-Glo luminescence, LB-PBS, primary screen (AID 1144). As to conditions: P. aeruginosa PAO1 biofilm, 12 h, higher = more signal.
Assay [13] in a line: basal CRE-LacZ reporter activity in PC12 – cell-based, unstimulated, primary screen (AID 1145). Conditions: no forskolin, luminescence, 4.5 h, higher = more signal, called active from +8 up or from −8 down.
The nature of assay [14]: forskolin-driven CRE-LacZ activity in PC12 – cell-based, CRE-LacZ reporter, forskolin-stimulated, primary screen (AID 1146).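 Also: PC12 cells with 6xCRE LacZ reporter stimulated by forskolin 10 µM; beta-galactosidase reporter signal reflecting CREB driven transcription.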 Conditions: luminescence, 4.5 h, higher = more signal, called active from +8 up or from −8 down.
Assay [15] concerns the target Streptavidin (Streptomyces avidinii) (UniProt P22629). As to the kind of experiment: compounds binding control protein streptavidin – biophysical, small-molecule microarray, 635/667 nm fluorescence, artefact control for SMM compound annotation, primary screen (AID 1147).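 Also: signal reflects streptavidin binding to arrayed compounds as a control protein.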 As to conditions: higher = more signal.
The nature of assay [16]: probe aInhba binding on compound microarray – biochemical, small-molecule microarray, 635/667 nm fluorescence, primary screen (AID 1148).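 Also: score merges 667nm spot fluorescence with signal-to-noise for antibody binding to printed compounds.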 Conditions: higher = more signal.
Assay [17] addresses Torsin-1A (Homo sapiens) (UniProt O14656). The assay is described as follows: TOR1A wild-type binding on microarray – cell lysate, small-molecule microarray, lysate, 635/667 nm, primary screen (AID 1149). As to conditions: COS7 hTOR1A-WT lysate, 635 nm fluorescence, higher = more signal.
For assay [18] the target is unchanged. The assay is described as follows: torsin A mutant lysate binding on microarrays – cell lysate, small-molecule microarray, COS7 lysate, 635/667 nm fluorescence, primary screen (AID 1150).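 Also: score pools 667 nm emission and signal to noise measuring lysate protein binding.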 Conditions: COS7 hTOR1A mutant lysate, 635 nm fluorescence, higher = more signal.
Assay [19] relates to Sonic hedgehog protein (Shh). The assay is described as follows: Sonic hedgehog microarray binding compounds – biochemical, small-molecule microarray, 635/667 nm fluorescence, primary screen (AID 1151).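 Also: Shh protein binding to compounds spotted on small-molecule microarray slides; score combines spot fluorescence intensity with signal-to-noise across triplicate slides.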 As to conditions: 635 nm fluorescence, higher = more signal.

The structures appear in SMILES notation. Calls of active or inactive are those of the source. Unless noted, no rule for the calls is given here.

Follistatin (Homo sapiens), sequence (P19883 whole entry, looked up): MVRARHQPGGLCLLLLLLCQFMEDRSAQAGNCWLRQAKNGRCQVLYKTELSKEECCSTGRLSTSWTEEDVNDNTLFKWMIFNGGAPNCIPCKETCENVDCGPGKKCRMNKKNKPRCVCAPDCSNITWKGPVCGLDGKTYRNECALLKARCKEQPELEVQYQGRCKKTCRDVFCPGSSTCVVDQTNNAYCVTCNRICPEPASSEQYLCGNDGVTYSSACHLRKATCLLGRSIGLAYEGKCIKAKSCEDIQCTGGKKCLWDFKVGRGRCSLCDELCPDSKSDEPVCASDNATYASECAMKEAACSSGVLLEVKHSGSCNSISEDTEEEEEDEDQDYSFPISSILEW
Fibroblast growth factor 2 (Homo sapiens), sequence (P09038 whole entry, looked up): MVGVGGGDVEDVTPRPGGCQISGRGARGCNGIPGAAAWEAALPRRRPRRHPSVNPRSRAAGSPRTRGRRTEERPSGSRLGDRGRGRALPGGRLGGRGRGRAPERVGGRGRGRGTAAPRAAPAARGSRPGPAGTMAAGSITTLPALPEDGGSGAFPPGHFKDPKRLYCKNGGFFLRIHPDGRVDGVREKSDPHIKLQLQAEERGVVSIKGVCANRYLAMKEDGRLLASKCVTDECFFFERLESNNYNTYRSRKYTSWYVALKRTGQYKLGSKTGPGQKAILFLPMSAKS
Streptavidin (Streptomyces avidinii), sequence (P22629 whole entry, looked up): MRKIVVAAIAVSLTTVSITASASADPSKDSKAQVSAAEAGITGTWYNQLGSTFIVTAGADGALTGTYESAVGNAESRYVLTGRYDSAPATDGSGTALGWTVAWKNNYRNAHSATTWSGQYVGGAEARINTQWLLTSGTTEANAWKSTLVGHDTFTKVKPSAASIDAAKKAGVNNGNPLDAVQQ
Torsin-1A (Homo sapiens), sequence (O14656 whole entry, looked up): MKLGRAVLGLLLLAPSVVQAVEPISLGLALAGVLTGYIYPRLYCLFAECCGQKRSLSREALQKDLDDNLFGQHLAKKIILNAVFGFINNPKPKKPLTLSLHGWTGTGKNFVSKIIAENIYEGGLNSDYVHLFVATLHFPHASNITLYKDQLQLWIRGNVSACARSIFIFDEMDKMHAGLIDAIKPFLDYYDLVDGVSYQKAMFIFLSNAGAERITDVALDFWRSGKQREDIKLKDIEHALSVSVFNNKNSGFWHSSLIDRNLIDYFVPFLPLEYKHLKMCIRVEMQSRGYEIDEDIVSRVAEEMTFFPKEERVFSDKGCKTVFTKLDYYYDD
Luciferin 4-monooxygenase (Photinus pyralis), sequence (P08659 whole entry, looked up): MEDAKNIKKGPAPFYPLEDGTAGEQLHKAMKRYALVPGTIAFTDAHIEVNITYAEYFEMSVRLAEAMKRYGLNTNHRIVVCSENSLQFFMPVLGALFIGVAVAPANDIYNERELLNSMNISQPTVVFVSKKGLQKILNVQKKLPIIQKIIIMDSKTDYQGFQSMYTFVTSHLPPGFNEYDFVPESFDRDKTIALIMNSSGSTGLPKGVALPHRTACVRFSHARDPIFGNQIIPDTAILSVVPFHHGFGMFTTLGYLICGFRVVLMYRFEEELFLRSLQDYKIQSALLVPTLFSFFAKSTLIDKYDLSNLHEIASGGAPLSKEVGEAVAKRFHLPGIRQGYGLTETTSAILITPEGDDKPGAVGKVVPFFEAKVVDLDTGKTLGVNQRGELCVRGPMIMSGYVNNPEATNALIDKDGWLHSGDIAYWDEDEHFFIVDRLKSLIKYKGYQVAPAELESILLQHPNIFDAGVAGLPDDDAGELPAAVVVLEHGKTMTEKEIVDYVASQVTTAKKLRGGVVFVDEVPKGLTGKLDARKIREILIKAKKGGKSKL
Focal adhesion kinase 1 (Homo sapiens), sequence (Q05397 whole entry, looked up): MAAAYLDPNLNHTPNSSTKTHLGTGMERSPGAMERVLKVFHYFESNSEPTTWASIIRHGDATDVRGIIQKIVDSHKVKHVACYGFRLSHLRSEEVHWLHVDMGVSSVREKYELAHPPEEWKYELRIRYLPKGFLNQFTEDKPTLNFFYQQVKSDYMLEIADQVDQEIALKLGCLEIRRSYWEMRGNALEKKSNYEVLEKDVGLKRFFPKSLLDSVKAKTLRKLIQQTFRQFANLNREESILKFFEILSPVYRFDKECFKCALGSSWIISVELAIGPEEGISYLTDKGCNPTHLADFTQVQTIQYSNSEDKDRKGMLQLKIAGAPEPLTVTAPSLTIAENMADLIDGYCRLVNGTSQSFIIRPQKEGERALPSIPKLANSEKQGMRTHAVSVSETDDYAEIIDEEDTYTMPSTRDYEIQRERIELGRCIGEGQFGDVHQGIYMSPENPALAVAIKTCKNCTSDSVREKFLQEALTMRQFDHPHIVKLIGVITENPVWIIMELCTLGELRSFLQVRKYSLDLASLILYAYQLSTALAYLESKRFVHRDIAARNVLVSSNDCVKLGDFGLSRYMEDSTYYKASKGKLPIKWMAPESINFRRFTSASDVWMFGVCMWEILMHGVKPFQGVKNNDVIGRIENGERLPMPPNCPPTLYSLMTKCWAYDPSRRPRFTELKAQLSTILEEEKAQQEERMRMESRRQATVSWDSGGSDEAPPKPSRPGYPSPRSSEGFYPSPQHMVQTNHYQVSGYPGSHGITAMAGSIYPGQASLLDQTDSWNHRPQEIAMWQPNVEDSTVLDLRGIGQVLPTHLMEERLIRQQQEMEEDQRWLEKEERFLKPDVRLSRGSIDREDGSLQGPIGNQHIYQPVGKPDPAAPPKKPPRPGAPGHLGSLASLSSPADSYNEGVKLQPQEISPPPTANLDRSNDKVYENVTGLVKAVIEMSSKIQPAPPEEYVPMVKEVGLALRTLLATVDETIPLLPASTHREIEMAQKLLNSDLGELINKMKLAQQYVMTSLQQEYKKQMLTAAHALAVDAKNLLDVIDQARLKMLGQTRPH

Regarding `C=CCC(OC(C)=O)[C@@H]1[C@@H](N(Cc2cccc3ccccc23)C(=O)c2cccc3ccccc23)c2cc(OCCCO)ccc2N1C(=O)c1ccc(-c2ccccc2)cc1` (stereo not given in full), the composite z-score in assay [1] is -0.123; in assay [2], -0.14; in assay [3] it was 0.0614; in [4] it was 0.643; in assay [5] it was 0.693; in [6] it was 0.497. Besides, the composite z-score with Lefty1 is 0.0548; in assay [8] it was 0.0915; in [10], -0.0964; in assay [15], 0.116; in assay [16] it was 0.0543; in the assay with Torsin-1A (Homo sapiens) [17] it was -0.104. For the same molecule, the composite z-score worked out at 0.292 with Torsin-1A (Homo sapiens) [18] and 0.556 in assay [19]. The z-score was -0.338 in [7]; 0.337 (inactive) in assay [9]; -1.56 (inactive) in assay [11]; 1.21 (inactive) in [12]; -0.113 (inactive) in assay [13]; 1.24 (inactive) in assay [14].
On to `CN(C)CCCNC(=O)[C@@H]1c2ccccc2C(=O)N(Cc2ccccc2Cl)[C@H]1c1ccc(CO)cc1`, for which the composite z-score in assay [1] is 1.3; in assay [2], 0.51; in [3], -0.0522; in assay [4], 0.462; in [5] it was -0.0713; in assay [6], -0.0728. Further, the composite z-score with Lefty1 is -0.92; in assay [8] it was 1.05; in assay [10] it was -0.12; in assay [15] it was -0.34; in [16], -0.182; in the assay with Torsin-1A (Homo sapiens) [17], 1.59. In addition, the composite z-score with Torsin-1A (Homo sapiens) [18] was 0.798; in assay [19], -0.12. In addition, the z-score is 1.53 in assay [7]; -0.751 (inactive) in [9]; -1.77 (inactive) in assay [11]; 0.388 (inactive) in [12]; -0.206 (inactive) in [13]; -0.343 (inactive) in [14].
In the case of `CCOC(=O)C[C@H]1[C@H](OC(=O)c2cc3ccccc3oc2=O)[C@@H](NC(=O)Cc2ccc(OC)cc2)c2cc(OCCCO)ccc2N1C(=O)c1ccc2ccccc2n1`, the composite z-score in [1] came out at 1.37; in [2], 0.649; in assay [3], 0.199; in assay [4], 0.122; in assay [5] it was 0.93; in [6], 0.956. For the same molecule, the composite z-score worked out at 0.838 with Lefty1; 0.0863 in assay [8]; 0.34 in [10]; 0.14 in [15]; 0.0275 in [16]; 0.0518 with Torsin-1A (Homo sapiens) [17]. The composite z-score was found to be 0.161 in the assay with Torsin-1A (Homo sapiens) [18] and 0.479 in assay [19]. Besides, the z-score in assay [7] is -0.013; in assay [9], 0.0113 (inactive); in assay [11], 0.0642 (inactive); in assay [12], 0.177 (inactive); in assay [13], 11.5 (active); in assay [14] it was -0.906 (inactive).
As for `C=C(/C(=C/C[C@H](OC(C)=O)c1ccccc1OCCO)c1cc(C(=O)OC)ccc1OC)C(C)C`, the composite z-score in assay [1] was 2.68; in [2], 0.278; in assay [3] it was -0.164; in assay [4] it was 0.0823; in assay [5], 0.494; in assay [6] it was 0.428. The composite z-score in the assay on Lefty1 was 0.501; in [8], 0.151; in assay [10], 0.608; in [15] it was -1.06; in [16], 0.0906; with Torsin-1A (Homo sapiens) [17], 0.356. Also, the composite z-score was 1.53 in the assay with Torsin-1A (Homo sapiens) [18] and 1.4 in [19]. In addition, the z-score is -0.139 in assay [7]; -0.475 (inactive) in assay [9]; -3.44 (inactive) in assay [11]; 0.48 (inactive) in [12]; 13.6 (active) in [13]; -0.556 (inactive) in assay [14].
With `Cc1ccc(S[C@]2(C(=O)O)CC(=O)N(C3Cc4ccccc4C3)[C@@H]2c2ccc(CO)cc2)cc1`, the composite z-score in [1] is 3.14; in assay [2] it was 0.246; in assay [3], 0.583; in assay [4] it was -0.428; in assay [5] it was -0.987; in assay [6], -0.306. The composite z-score with Lefty1 is -0.889; in [8], -0.339; in [10], -0.127; in assay [15] it was -0.395; in [16], 0.0018; in the assay with Torsin-1A (Homo sapiens) [17], 0.794. The composite z-score in the assay with Torsin-1A (Homo sapiens) [18] was 0.431; in assay [19], -0.3. In addition, the z-score was 0.225 in assay [7]; -0.675 (inactive) in assay [9]; 0.121 (inactive) in assay [11]; 0.0572 (inactive) in assay [12]; 0.001 (inactive) in assay [13]; 0.629 (inactive) in assay [14].
